PubChem BioAssay AID1650 (Southern Research Specialized Biocontainment Screening …, 2009)
Entries with a potency or affinity are not part of this list. Active and inactive are the calls of the source. How the calls were made is not given here.

Experiment: host cell cytotoxicity of antiviral hits, dose response, cytotoxicity control for West Nile virus antiviral project, secondary assay (AID 1650)

Compound | outcome
CC(C)n1cc(CN2CCCC(C(=O)Nc3cccc(-c4cc5ccccc5[nH]4)c3)C2)cn1 (configuration not stated) | inactive
O=C1Nc2cc(C(=O)NCCCN3CCOCC3)ccc2S/C1=C/c1cccc(Cl)c1 | inactive
Cc1ccc(S(=O)(=O)N(C)C)cc1NC(=O)c1cncc(Br)c1 | inactive
COc1cc(/C=C/C(=O)c2ccc(NS(=O)(=O)c3ccc(C)cc3)cc2)cc(OC)c1O | inactive
COc1cc(NC(=O)c2cc([N+](=O)[O-])ccc2Br)ccc1NC(=O)c1ccco1 | inactive
CCCCCCCCCc1nc2sc3c(c2c(=O)n1NC(=O)c1ccc([N+](=O)[O-])cc1)CC(C)(C)OC3 | inactive
CN(C)CCCN(C(=O)c1ccc(S(=O)(=O)N2CCCc3ccccc32)cc1)c1nc2ccc(F)cc2s1 | inactive
